Growth data for seven compounds are collected here from PubChem BioAssay (NCI).

Compounds without any hit were thinned out: in the full panel of roughly 83,000, 20% have a hit.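 Percent growth is the endpoint: 0 to 100 indicates growth inhibition (40 means 60% inhibition), 0 means no net growth, and negative values indicate cell death.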 Values without a mark were called inactive. Calls of active or inactive are those of the source. Rule for the calls: active = growth percent below 10; inactive = the rest.

Assay in all cases: NCI-60 one-dose screen, 48 h (100 = growth as untreated, 0 = no growth, -100 = all killed)
Assay [1] has as its system NCI-H226 lung. The note with it: 10 µM.
The subject of assay [2] is NCI-H322M lung. The note with it: 10 µM.
Assay [3] concerns HOP-62 NSCLC. The note with it: 10 µM.
In assay [4] the test system is NCI-H460 lung. The note with it: 10 µM.
Assay [5] relates to A549/ATCC NSCLC. The note with it: 10 µM.
In assay [6] the test system is DU-145 prostate. The note with it: 10 µM.
Assay [7] deals with SF-268 CNS. The note with it: 10 µM.
The subject of assay [8] is SF-295 CNS. The note with it: 10 µM.
Assay [9] relates to SF-539 CNS. The note with it: 10 µM.
Assay [10] has as its system M14 melanoma. The note with it: 10 µM.
For assay [11], the system named is HCT-15 colon. The note with it: 10 µM.
In assay [12] the test system is HT29 colon. The note with it: 10 µM.
Assay [13] concerns SNB-75 CNS. The note with it: 10 µM.
Assay [14] relates to SNB-19 CNS. The note with it: 10 µM.
Assay [15] has as its system U251 CNS. The note with it: 10 µM.
Assay [16] has as its system PC-3 prostate. The note with it: 10 µM.
Assay [17] relates to SK-MEL-5 melanoma. The note with it: 10 µM.
The test system of assay [18] is UACC-62 melanoma. The note with it: 10 µM.
The test system of assay [19] is SK-MEL-28 melanoma. The note with it: 10 µM.
The subject of assay [20] is HL-60(TB) leukemia. The note with it: 10 µM unless noted.

As to `N#C[Se]CC(=O)Nc1cccc(C(F)(F)F)c1`, the growth in assay [1] was -37.7% (active); in assay [2] it was -19.6% (active); in assay [3], -57.6% (active); in [4] it was -9.31% (active); in [5] it was -50.4% (active); in assay [6], -13% (active). Besides, the growth is 2.88% (active) in assay [7]; -72.7% (active) in assay [8]; -91% (active) in assay [9]; -42.7% (active) in assay [10]; -84.8% (active) in assay [11]; -31.9% (active) in assay [12]. In addition, the growth in [13] was -23.5% (active); in [14] it was -88.1% (active); in assay [15], -48.4% (active); in assay [16], 26.8%; in [17] it was -73.4% (active); in [18], -77.4% (active). In addition, the growth in assay [19] is -63.2% (active); in assay [20] it was 0.147% (active).
Take `COC(=O)C[C@](O)(CCC(C)C)C(=O)O[C@@H]1C(OC)=C[C@]23CCCN2CCc2cc4c(cc2[C@H]13)OCO4`: the growth was -55.1% (active) in [1]; -25.1% (active) in [2]; -50.4% (active) in [3]; -20.6% (active) in assay [4]; -27.1% (active) in assay [5]; -26.7% (active) in assay [6]. In addition, the growth in [7] is -21.3% (active); in [8] it was -35.5% (active); in assay [9] it was -77.1% (active); in assay [10] it was -89% (active); in [11], -32.9% (active); in [12], -62.1% (active). For the same compound, the growth in [13] is -32.9% (active); in [14], -16.9% (active); in assay [15] it was -27.3% (active); in assay [16], -19% (active); in assay [17] it was -95.4% (active); in assay [18], -92.5% (active). In addition, the results for the growth in assay [19] and in assay [20] were -68.8% (active) and -31% (active), respectively.
As for `COCCOCCOCCOc1ccc(-n2cc(-c3ccc(O[C@H]4O[C@@H]5OC6(C)CC[C@H]7[C@H](C)CC[C@@H]([C@H]4C)[C@@]57OO6)cc3)nn2)cc1`, the growth in assay [1] is 79.7%; in assay [2], 86.1%; in [3] it was 73.6%; in [4] it was 70.6%; in assay [5] it was 60.1%; in assay [6], 42.6%. For the same compound, the growth is 59% in assay [7]; 40.4% in assay [8]; 47.6% in assay [9]; 32% in assay [10]; 12.7% in assay [11]; 48.1% in [12]. For the same compound, the growth in [13] is 66.5%; in [14], 64%; in [15], 73%; in assay [16], 28%; in assay [17], -24.4% (active); in [18], 37.3%. The growth in assay [19] was 44.6%; in [20] it was 10.1%.
On to `O=C(/C=C/c1ccc(Br)cc1)c1nc2ccccc2n1Cc1ccc(Br)cc1`, for which the growth in assay [1] was -70.1% (active); in [2] it was 39%; in assay [3], -22.1% (active); in [4] it was -14.4% (active); in assay [5], 30%; in assay [6], 17.9%. Further, the growth is 29.9% in [7]; -34.9% (active) in [8]; -60.2% (active) in [9]; -26.7% (active) in assay [10]; -68.4% (active) in [11]; -27.6% (active) in assay [12]. Also, the growth in assay [13] was 45%; in [14], -66.9% (active); in assay [15] it was -86.3% (active); in assay [16], 18.7%; in assay [17], 1.54% (active); in assay [18] it was -66.5% (active). Moreover, the growth in assay [19] is -43.9% (active); in assay [20], -13.2% (active).
With `C[C@H]1[C@H](OC(=O)CCC(=O)N(CCCc2cn(-c3ccc(CN4CCOCC4)cc3)nn2)CCNc2ccnc3cc(Cl)ccc23)O[C@@H]2OC3(C)CC[C@H]4[C@H](C)CC[C@@H]1[C@@]24OO3`, the growth was 54.1% in assay [1]; 20.9% in [2]; 56.4% in assay [3]; 7.93% (active) in [4]; 36% in assay [5]; 49.7% in assay [6]. In addition, the growth in [7] is 50.1%; in [8], -2.37% (active); in assay [9], -73% (active); in [10] it was -66.3% (active); in assay [11] it was 8.55% (active); in [12], -12.5% (active). For the same compound, the growth in [13] was 38.7%; in assay [14], 50.9%; in assay [15], 13.3%; in [16], 29.2%; in assay [17], -90% (active); in [18], 16.6%. In addition, the growth in [19] is -69.3% (active); in assay [20] it was -47% (active).
Take `Cc1ccc2[nH]c(=S)n(-c3ccc(F)cc3)c(=O)c2c1`: the growth is 97.6% in [1]; 99% in assay [2]; 96.3% in assay [3]; 106% in assay [4]; 100% in assay [5]; 110% in assay [6]. In addition, the growth in [7] is 106%; in assay [8], 98.9%; in assay [9], 94.8%; in [10] it was 100%; in assay [11] it was 98.9%; in assay [12], 107%. The growth in assay [13] was 100%; in [14], 90.3%; in [15] it was 102%; in [16], 90%; in assay [17], 98.3%; in assay [18], 90.7%. In addition, the growth in [19] is 101%; in assay [20], 118%.
Consider `C#CCCCN(CCNc1ccnc2cc(Cl)ccc12)C(=O)CCC(=O)O[C@@H]1O[C@@H]2OC3(C)CC[C@H]4[C@H](C)CC[C@@H]([C@H]1C)[C@@]24OO3`, for which the growth in assay [1] is 44.9%; in [2], 65.1%; in assay [3], 58.9%; in assay [4], 40.6%; in [5] it was 40.8%; in assay [6], 59.1%. Moreover, the growth in assay [7] was 56.9%; in [8], 33.8%; in assay [9], 39.2%; in [10], 37.7%; in assay [11] it was 12.1%; in [12], 4.95% (active). Further, the growth is 67% in assay [13]; 56.5% in assay [14]; 45.7% in assay [15]; 37% in assay [16]; -36.1% (active) in [17]; 31.4% in [18]. The growth in [19] is 44.1%; in assay [20], -26.3% (active).
